In the library only some 1.1% were active in any assay of this set; here they are far more common.
GALR2 blocker – GALR2 (human) receptor antagonism; inhibition, % at 4 µM; GALR2-expressing cells, antagonist mode; 140,000 tested, 0.39% active; O43603; in the data active means inhibition above about 27%;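 further: cells stimulated with galanin 1-16 at roughly its EC80; 0% = agonist challenge control and 100% = basal control without agonist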
GALR2 ag – agonists of human galanin receptor 2 (GALR2). O43603. GALR2-expressing cells, agonist activation read-out. activation, % (no concentration beside the values). 140,000 tested, 0.48% active; in the data active means activation above about 5%, passing the limit was not always enough;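 further: 0% = vehicle buffer wells and 100% = reference agonist at full effect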
S1P2 antag – antagonists of human S1P2 receptor. O95136. cell-based S1P2 antagonist assay, inhibition at 5 uM. inhibition, % at 5 µM. 97,000 tested, 0.21% active; in the data active means inhibition above about 45%;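 further: CRE beta-lactamase reporter cells expressing human S1P2 stimulated with S1P; 0% = agonist at EC80 alone and 100% = agonist plus reference antagonist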
Target sequence (O95136 whole entry, looked up): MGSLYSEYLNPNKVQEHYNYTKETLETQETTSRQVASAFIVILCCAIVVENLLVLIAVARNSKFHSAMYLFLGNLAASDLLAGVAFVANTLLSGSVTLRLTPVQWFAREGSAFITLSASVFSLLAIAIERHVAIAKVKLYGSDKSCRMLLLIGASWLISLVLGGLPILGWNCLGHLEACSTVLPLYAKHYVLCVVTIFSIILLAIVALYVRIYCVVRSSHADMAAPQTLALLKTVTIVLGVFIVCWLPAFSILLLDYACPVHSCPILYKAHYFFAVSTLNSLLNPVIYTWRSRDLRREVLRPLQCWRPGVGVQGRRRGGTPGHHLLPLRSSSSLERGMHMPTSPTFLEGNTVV
S1P2 agonist – activates the human S1P2 receptor. O95136. S1P2-expressing cell line, agonist reporter read-out. activation, % at 4.5 µM. 97,000 tested, 0.46% active; in the data active means activation above about 16%;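 further: 0% = vehicle low control and 100% = maximal reference agonist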
Numbers without * were called inactive.

How did O=C(Nc1nnc(-c2ccc(Cl)cc2)o1)c1nc2ccccc2s1 do in these assays?
GALR2 blocker: -6.5; GALR2 ag: 0.2; S1P2 antag: 51.2*; S1P2 agonist: -9.1

What do the screens show for `CSc1ccccc1N=CC1=C(O)CC(C)(C)CC1=O`?
GALR2 blocker: 35.6*; GALR2 ag: -1.4; S1P2 antag: 21.7; S1P2 agonist: -4.2

What do the screens show for `Nc1nc(Br)c2c(F)cccc2c1-c1ccc(F)cc1`?
GALR2 blocker: 4.7; GALR2 ag: 7.3; S1P2 antag: -11.5; S1P2 agonist: 22.5*

How did CC(C)N1C(=O)CCC1C(=O)NCc1ccccc1Cl (stereo unspecified) do in these assays?
GALR2 blocker: 1.3; GALR2 ag: -0.9

What do the screens show for `C=C1C(=O)[C@@]23[C@H](O)C[C@@H]4C(C)(C)CC[C@H](O)[C@]4(C)[C@@H]2C[C@H](O)[C@@H]1[C@H]3O`?
GALR2 blocker: -6.0; GALR2 ag: -2.0

How did COc1cccc(Nc2nc(-c3ccc4c(c3)OCCO4)cs2)c1 do in these assays?
GALR2 blocker: -2.2; GALR2 ag: -2.9; S1P2 antag: 0.8; S1P2 agonist: 41.1*

How did COc1ccc(OC)c(NC(=O)c2cn(C)c(=O)c3cc(OC)c(OC)cc23)c1 do in these assays?
GALR2 blocker: -1.2; GALR2 ag: 0.1; S1P2 antag: -62.0; S1P2 agonist: 33.0*

What do the screens show for `CCC(C)N(C(=O)CSc1nc(-c2ccccc2)cs1)C1CCS(=O)(=O)C1` (stereo unspecified)?
GALR2 blocker: -15.8; GALR2 ag: 0.2; S1P2 antag: 0.2; S1P2 agonist: -6.4

What do the screens show for `CSc1nc2nccc(-c3ccc(Oc4ccccc4)cc3)n2n1`?
GALR2 blocker: 5.6; GALR2 ag: -1.0; S1P2 antag: -17.2; S1P2 agonist: -2.6

What do the screens show for `Cc1ccc(C)c(N(CC(=O)N/N=C/c2ccc(-c3ccc([N+](=O)[O-])cc3)o2)S(=O)(=O)c2ccccc2)c1`?
GALR2 blocker: 14.1; GALR2 ag: -3.9; S1P2 antag: 66.8*; S1P2 agonist: -14.6

Results for COc1ccc(C2NC(=S)N3C(c4ccc(OC)cc4)NC(=S)N23)cc1 (stereo unspecified) ?
GALR2 blocker: 1.7; GALR2 ag: -2.1; S1P2 antag: -7.7; S1P2 agonist: -5.4

Results for CCOC(=O)CCS(=O)(=O)c1nc(-c2ccccc2)cc(C(F)(F)F)n1 ?
GALR2 blocker: 19.2; GALR2 ag: 3.4; S1P2 antag: -11.2; S1P2 agonist: 0.2

Results for c1ccc(-c2c3ccccc3nc3[nH]c4ccccc4c23)cc1 ?
GALR2 blocker: -5.3; GALR2 ag: 5.0*

How did COc1ccc2c(c1)c1nnc(SCC(=O)N3C(C)CCCC3C)nc1n2C (stereo unspecified) do in these assays?
GALR2 blocker: -20.2; GALR2 ag: 0.5; S1P2 antag: -1.1; S1P2 agonist: 19.4*

How did COc1ccc(/C=N/Nc2snc(SC)c2C#N)cc1OC do in these assays?
GALR2 blocker: 17.6; GALR2 ag: 5.1*; S1P2 antag: -12.4; S1P2 agonist: -5.8

What do the screens show for `Cc1csc(SCC(=O)NCCc2ccc(Cl)cc2Cl)n1`?
GALR2 blocker: -4.9; GALR2 ag: -0.6

How did CCOC(=O)c1c(C)n(C)c2cc(-c3ccc(C)cc3)c(O)cc12 do in these assays?
GALR2 blocker: -9.3; GALR2 ag: 5.3*

Results for Cc1ccc2nc3c(cc(C(=O)NCC4CCCO4)n3C)c(=O)n2c1 (stereo unspecified) ?
GALR2 blocker: -8.4; GALR2 ag: -0.5; S1P2 antag: 6.5; S1P2 agonist: -0.8

What do the screens show for `O=C(Cn1c(=O)n(-c2ccccc2)c(=O)n1CC(=O)N1CCCCC1)N1CCCCC1`?
GALR2 blocker: 1.1; GALR2 ag: 0.3; S1P2 antag: 13.7; S1P2 agonist: -6.7

Results for O=C1/C(=C/c2ccco2)N=C(N2CCCCC2)N1c1ccccc1 ?
GALR2 blocker: 8.0; GALR2 ag: 0.5

What do the screens show for `Cc1ccc(O)c(NC(=S)NC(=O)CC(C)C)c1`?
GALR2 blocker: 10.0; GALR2 ag: -1.5

Results for Cc1cc(C)n2c(Br)c(CSc3nc4ccccc4o3)nc2n1 ?
GALR2 blocker: -5.1; GALR2 ag: -0.8; S1P2 antag: -36.6; S1P2 agonist: 17.3*

How did Clc1ccc(-c2nnc3sc(-c4ccc(Br)o4)nn23)c(Cl)c1 do in these assays?
GALR2 blocker: -6.8; GALR2 ag: 1.2; S1P2 antag: -17.5; S1P2 agonist: -4.6

Results for CC(C)CC(c1nnnn1C(C)C)N1CCN(c2ccccc2)CC1 (stereo unspecified) ?
GALR2 blocker: 9.4; GALR2 ag: -3.7; S1P2 antag: -2.6; S1P2 agonist: -5.4

What do the screens show for `O=C(c1ccccc1)C(CCC(CN1CCOCC1)C(=O)c1ccccc1)CN1CCOCC1` (stereo unspecified)?
GALR2 blocker: 7.7; GALR2 ag: -0.4; S1P2 antag: 53.4*; S1P2 agonist: -6.3

What do the screens show for `CN(C)c1ccc(-c2nn3c(-c4ccc(Cl)cc4Cl)nnc3s2)cc1`?
GALR2 blocker: -1.1; GALR2 ag: 6.0*

Results for N#CCCS(=O)(=O)c1nnnn1-c1ccccc1 ?
GALR2 blocker: 58.5*; GALR2 ag: -4.7; S1P2 antag: 63.5*; S1P2 agonist: -10.7

Results for COc1ccc(C(=NNc2ccccc2C(=O)O)c2ccc(OC)cc2)cc1 ?
GALR2 blocker: -7.9; GALR2 ag: -0.6

What do the screens show for `Clc1cccc(Cl)c1Cn1cnc2c(N3CCCCCC3)ncnc21`?
GALR2 blocker: 1.6; GALR2 ag: 0.5; S1P2 antag: -30.7; S1P2 agonist: 9.9

How did CCOc1ncccc1C(=O)OCC(=O)Nc1cc(C)ccc1C do in these assays?
GALR2 blocker: 7.2; GALR2 ag: -3.1; S1P2 antag: -0.5; S1P2 agonist: 20.7*

What do the screens show for `COCCN(CCOC)S(=O)(=O)c1ccc(OC)cc1`?
GALR2 blocker: 8.7; GALR2 ag: -2.3; S1P2 antag: 16.2; S1P2 agonist: -7.3

What do the screens show for `O=C(NCCN1CCN(c2ccccc2F)CC1)C1CC(=O)N(C2CCCC2)C1` (stereo unspecified)?
GALR2 blocker: -12.8; GALR2 ag: -0.9; S1P2 antag: 11.1; S1P2 agonist: 21.3*

Results for CCn1c2ccccc2c2nc3ccccc3nc21 ?
GALR2 blocker: -4.2; GALR2 ag: 1.1; S1P2 antag: -36.5; S1P2 agonist: 18.9*

What do the screens show for `CCN(CC)c1nc(-c2ccc(Cl)cc2)cc(C(F)(F)F)c1C#N`?
GALR2 blocker: 10.7; GALR2 ag: 0.0; S1P2 antag: -5.2; S1P2 agonist: -2.1

What do the screens show for `CN(Cc1ccccc1)S(=O)(=O)c1ccc(S(=O)(=O)N2CCN(CCC#N)CC2)cc1`?
GALR2 blocker: 1.5; GALR2 ag: -2.1; S1P2 antag: 19.1; S1P2 agonist: -5.5

Results for CC1=CC2=NC(=O)/C(=C\c3cc(C)n(-c4ccccc4F)c3C)C(=N)N2O1 ?
GALR2 blocker: 6.6; GALR2 ag: 5.4*

How did COC(=O)C1=CN(Cc2cccs2)C=C(C(=O)OC)C1c1cccc(OC)c1OC do in these assays?
GALR2 blocker: -9.7; GALR2 ag: 1.3; S1P2 antag: -9.4; S1P2 agonist: 20.8*

Results for C=CCn1c(SCC(=O)N2CCc3ccccc3C2)nnc1-c1ccncc1 ?
GALR2 blocker: 3.2; GALR2 ag: -1.1

Results for CCOc1ccc(NC(=O)C(=O)N/N=C\c2ccc(CNS(=O)(=O)c3ccccc3)o2)cc1 ?
GALR2 blocker: 10.9; GALR2 ag: 5.7*

Results for Cc1cc(C)n(CCc2nc3c4ccccc4n(CC#N)c(=O)n3n2)n1 ?
GALR2 blocker: -12.6; GALR2 ag: -0.1; S1P2 antag: -24.2; S1P2 agonist: 29.4*

Assay outcomes deposited in PubChem by The Scripps Research Institute Molecular Screening Center.
